Test results taken from PubChem BioAssay (NCI).
About 79,000 compounds went through this panel and 15% of them were active in at least one assay; those are over-represented in the sample as a whole. Calls of active or inactive are those of the source. Rule as the data show it: active = growth inhibition above about 70%; inactive = the rest.

experiment: NCI Yeast Anticancer Drug Screen. Data for the mlh1 rad18 strain (AID 175); conditions: S. cerevisiae mlh1 rad18 strain growth inhibition, active compounds read high; at 50.0 µM unless noted
Procedure, shortened: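 Vehicle-treated cultures served as the reference for growth inhibition in a yeast strain carrying DNA damage repair alterations exposed to each compound.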

| Structure (SMILES) | growth inhibition |
| --- | --- |
| Cc1cccc(NC(=O)C(=O)C(C(=O)c2ccc3ccccc3c2)C2OC(=O)c3ccccc32)c1C (stereo not given) | -6.75% (inactive) |
| COc1ccc(C2OC3=C(Nc4cc(C)c(C)cc4N3)C2=O)cc1 (stereo not given) | 13.8% (inactive) |
| COc1ccc(OC)c(/C=N\NC(=O)N/N=C/c2cc(OC)ccc2OC)c1 | -3.9% (inactive) |
| COc1cc(O)c2c(=O)cc(-c3ccc(O)cc3O)oc2c1CC=C(C)C | -20.5% (inactive) |
| COc1cc(NC(C)=O)c2c(c1)SCC(=O)N2 | 1.4% (inactive) |
| CN1N=CSC12C(=O)N(c1ccccc1)C(=O)N2c1ccccc1 (stereo not given) | -14.2% (inactive) |
| CN(C)CCl | -13.1% (inactive) |
| CCOC(=O)C1=C(O)C[C@]2(O)C3CC=C(C)[C@@H]4CCO[C@](OC)(C[C@H]2C1)[C@]34C(=O)OC (stereo not given in full) | 13.1% (inactive) |
| CCC(C)C(NC(=O)C1CSC(C)(C)N1C=O)C(=O)OC1CCCCC1 (stereo not given) | 9.55% (inactive) |
| O=C(CCCC1CCCCC1)OC1CCCCC1 | -1.3% (inactive) |
| CCN(CC)CCNC(=O)c1ccc(I)cc1 | -30.9% (inactive) |
| CCCCNC(=O)/C=C/C(=O)NCCCC | -1.5% (inactive) |
| C[C@H]1CC[C@@H]2O[C@@]23C(=O)OC2OC(C)(C)[C@@H]([C@H]2O)[C@]13C | -10.9% (inactive) |
| CCOC(=O)CC(=O)CC(=O)OCC | 7% (inactive) |
| COC(=O)C(Br)C(Br)c1cc(OC)c(OC)c(OC)c1 (stereo not given) | 14.2% (inactive) |
| Cc1ccc(S(=O)(=O)N(C)c2ccc3c(c2)C(=O)c2ccccc2-3)cc1 | 26.4% (inactive) |
| CNCCCn1c2ccccc2c2c3c(c(-c4ccsc4)cc21)C(=O)NC3=O | -40.5% (inactive) |
| Nc1ncnc(N)c1NC(=O)c1cccnc1 | 5.5% (inactive) |
| c1ccc2nn(C3CCCO3)nc2c1 (stereo not given) | -43.5% (inactive) |
| OCc1ccccc1Sc1ccccc1CO | 24% (inactive) |

| Structure (SMILES) | growth inhibition |
| --- | --- |
| O=C(c1ccccc1)C1(c2ccccc2)OC1(C(=O)c1ccccc1)c1ccccc1 (stereo not given) | 4.2% (inactive) |
| O=C(O)c1nc2cn1/C=C\C=NCC1=CN3C=CC=NC3(C(=O)O)N1C2 (stereo not given) | -18.9% (inactive) |
| O=C(OC1c2cccc3cccc(c23)C1O)c1ccccc1 (stereo not given) | 1.75% (inactive) |
| O=P(O)(O)OP(=O)(O)O | 25.8% (inactive) |
| CC12CC(O)C3C(CCC4CC(O)CCC43C)C1CCC2C(=O)CO (stereo not given) | 10.4% (inactive) |
| CN(C)c1nc(NC(=O)NC(=O)c2c(F)cccc2F)nc(N(C)C)n1 | 10.3% (inactive) |
| O=C(O)CCN(CCCCN(CCC(=O)O)CCC(=O)O)CCC(=O)O | -4.15% (inactive) |
| COc1cc(CNc2ccccc2)ccc1O | -8.4% (inactive) |
| Cc1cccc2ccc(-c3cc4ccccc4s3)nc12 | -21.1% (inactive) |
| O=C(O)CS(=O)c1ccc2c3c(cccc13)C(=O)c1ccccc1-2 (stereo not given) | 1.7% (inactive) |
| C=CCSc1cccc(C)c1 | -16.1% (inactive) |
| COC1OCC(N=[N+]=[N-])C(OS(C)(=O)=O)C1OS(C)(=O)=O (stereo not given) | -34.5% (inactive) |
| O=[N+]([O-])c1c[nH]c2ncnc(Cl)c12 | 6.8% (inactive) |
| C[C@]12C=CC(=O)C=C1CC[C@@H]1[C@@H]2C(=O)C[C@@]2(C)[C@H]1CC[C@]2(O)C(=O)COC(=O)CSc1c2ccccc2nc2ccccc12 | 19.3% (inactive) |
| O=C(O)CNC(=S)SCC(=O)O | -19.6% (inactive) |
| CCOC(=O)C(F)C(=O)OCC | -5.4% (inactive) |
| CCOC(Cn1ccc[n+]1CC(=O)c1ccccc1)OCC | 9.1% (inactive) |
| Nc1c(F)cc(I)cc1F | 1.35% (inactive) |
| CN=C1CC2c3cc(OC)c(OC)cc3CCN2C2=C1C(=O)CC(C)(C)C2 (stereo not given) | 16.6% (inactive) |
| N#CC1(C(=O)c2ccccc2)C=Cc2ccccc2N1C(=O)c1ccccc1 (stereo not given) | -19.2% (inactive) |
